Screening data as filed in PubChem.
Most compounds without a hit are left out; they make up all but 12% or so of the library.
Pf growth 96h: P. falciparum growth inhibition at 96 hours | AID 504834 | Potency, µM (highest dose often 28.7 µM), hits mostly inhibitors | P. falciparum luciferase reporter growth, 96 h | 320,000 compounds, 6.9% hits
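P. falciparum expressing integrated firefly luciferase, in erythrocytes at 2% hematocrit, 0.05% parasitemia, incubated with compounds 96 h at 37 C, 5% CO2. Growth inhibition read as loss of luminescence; two-generation exposure targets delayed-death apicoplast inhibitors.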
AmpC inh detg: inhibitors of E. coli AmpC beta-lactamase with detergent; AID 485294; 370,000 compounds, 0.041% hits; P00811; Potency, µM (titrated, usually from 114 µM), most hits filed as inhibitors; AmpC hydrolysis of nitrocefin, absorbance 480 nm, 0.01% Triton; note: nearly all actives have a fitted effect of over 25% in size
Target sequence (P00811 whole entry, looked up): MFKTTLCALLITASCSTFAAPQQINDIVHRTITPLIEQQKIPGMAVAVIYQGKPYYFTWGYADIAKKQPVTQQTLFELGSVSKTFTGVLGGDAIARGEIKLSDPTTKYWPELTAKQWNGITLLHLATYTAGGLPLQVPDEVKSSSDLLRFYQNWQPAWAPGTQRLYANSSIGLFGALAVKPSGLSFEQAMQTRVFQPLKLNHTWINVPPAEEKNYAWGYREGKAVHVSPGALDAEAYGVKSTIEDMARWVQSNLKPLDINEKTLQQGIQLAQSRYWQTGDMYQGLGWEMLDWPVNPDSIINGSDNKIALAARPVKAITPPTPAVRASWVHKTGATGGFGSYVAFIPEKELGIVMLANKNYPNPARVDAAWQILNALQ
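AmpC (5.3 nM in the dispensed reagent) in 20 mM phosphate pH 7.0 with 0.01% (detergent screen) or 0.0001% Triton X-100 was preincubated with compounds for 15 min at room temperature. Nitrocefin was then added from an 800 uM solution, and hydrolysis was followed at 480 nm.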
Sm TGR block: S. mansoni TGR enzyme inhibition; AID 485364; Potency, µM (doses to about 114 µM), actives largely listed as inhibitors; purified TGR, DTNB reduction, TNB absorbance 405 nm; Q962Y6; 360,000 compounds, 3% hits; note: nearly all actives have a fitted effect of over 60% in size
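First, TGR (20 nM dispensed) and NADPH were mixed with compound. Second, a 15 min room-temperature incubation followed. Third, further NADPH and then DTNB were added to start the reaction. Finally, TNB absorbance was monitored kinetically.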
AmpC inh no detg: AmpC beta-lactamase inhibition without detergent; P00811; AmpC nitrocefin hydrolysis, absorbance 480 nm, 0.0001% Triton; Potency, µM (doses to about 57.1 µM), hits mostly inhibitors; 330,000 compounds, 0.52% hits; AID 485341; note: nearly all actives have a fitted effect of over 20% in size
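AmpC (5.3 nM in the dispensed reagent) in 20 mM phosphate pH 7.0 with 0.01% (detergent screen) or 0.0001% Triton X-100 was preincubated with compounds for 15 min at room temperature. Nitrocefin was then added from an 800 uM solution, and hydrolysis was followed at 480 nm.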
SARS PLpro yeast: inhibitors of SARS-CoV papain-like protease in yeast; S. cerevisiae expressing SARS-CoV PLpro, growth rescue; 330,000 compounds, 0.19% hits; Potency, µM (highest dose often 32.9 µM), hits mostly activators; calls by dose curve; note: nearly all actives have a fitted effect of over 55% in size
Pf growth 48h: inhibits P. falciparum growth in the first generation, 48 h; P. falciparum luciferase growth in erythrocytes, 48 h; Potency, µM (titrated, usually from 28.7 µM), actives largely listed as inhibitors; 310,000 compounds, 5.9% hits; AID 504832
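Growth was read as firefly luciferase luminescence after a 48 h, 37 C, 5% CO2 exposure of compounds to reporter-bearing P. falciparum cultures (0.1% parasitemia, 2% hematocrit final) in Albumax-supplemented RPMI 1640.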
Numbers stand for hits; . = inactive; ? = inconclusive; / = no result shown; [ ] = another dose, or the depositor's remark. Unless noted, calls come from the whole dose curve; as a rule, active = well fitted curve in the direction sought with a large enough effect; inconclusive = small, poorly fitted or top-dose-only effect, or another doubt; inactive = no such curve, though single readings can be large; an effect the other way counts as inactive or inconclusive.

SMILES | Pf growth 96h | AmpC inh detg | Sm TGR block | AmpC inh no detg | SARS PLpro yeast | Pf growth 48h
CNC(=O)CN(c1ccc(C(C)C)cc1)S(C)(=O)=O | . | ? | . | . | . | /
O=C(CSc1nnc(-c2ccc(F)cc2)o1)N1CCCc2ccccc21 | / | . | . | / | / | /
COc1cc2c(cc1OC)CN(C(=O)C1CCCN1S(=O)(=O)c1ccc(F)cc1)CC2 (centres undefined) | . | . | . | . | . | .
CCC(C)(C)c1ccc(OCCCC[n+]2cccc(C)c2C)c(C(C)(C)CC)c1 | 0.37µM | . | . | . | . | 0.83µM
Nc1c(-c2nc(-c3ccccc3)cs2)c2ccccn2c1C(=O)c1ccc2c(c1)OCO2 | / | . | . | / | / | /
CCc1ccc2nc(SCC(=O)Nc3ccccc3N3CCOCC3)c(C#N)cc2c1 | . | ? | . | . | . | 9.28µM
COc1ccc(Cl)cc1NC(=S)NNC(=O)C1(C)CC1(Cl)Cl (centres undefined) | . | . | . | . | . | .
CCN1CCN(c2ccc(S(=O)(=O)N3CCCCC3)cc2NC(=O)c2ccccc2)CC1 | . | . | . | . | . | ?
COc1ccccc1N1CCN(C(=O)Cn2c(=O)nc(-c3ccccc3)c3cc(Cl)ccc32)CC1 | / | . | . | / | / | /
Cc1[nH][nH]c(=O)c1C(c1ccc(-c2cccc(Cl)c2)o1)c1c(C)[nH][nH]c1=O | ? | . | 7.08µM | . | . | .
NC(=O)C1CCC(NC(=O)OCc2ccccc2)CC1 (centres undefined) | 6.57µM | ? | ? | . | . | .
COc1ccc(-c2noc3c2-c2nc(-c4c(F)cccc4F)sc2CC3)cc1 | . | . | ? | . | . | .
O=c1ccc(-c2ccc(S(=O)(=O)NCC3CCN(Cc4ccccc4F)CC3)s2)n[nH]1 | 2.9µM | . | . | . | ? | ?
CN(C)S(=O)(=O)c1ccc(NC(=O)N2CCN(c3cccc(C(F)(F)F)c3)CC2)cc1 | 12µM | . | . | . | . | 12µM
Clc1ccc2nc(N3CCNCC3)nc(-c3ccccc3)c2c1 | .[5.75 µM] | . | . | . | . | 11.7µM
CCOc1ccc(CNC(=O)Cn2ncc3c(=O)oc4ccc(C)cc4c32)cc1 | / | . | . | / | / | /
CCN1CCc2c(sc(NC(=O)Cc3ccccc3)c2C(=O)OC)C1 | . | . | . | . | . | ?
Cc1cc(C)cc(C(=O)NC(=S)Nc2ccc3c(c2)OCCO3)c1 | 0.93µM | . | . | . | . | .
Cc1ccccc1-c1oc(C)c(C)[n+]1[O-] | . | . | 25µM | . | . | .
CC1=C(C(=O)Nc2ccccc2)C(c2ccc(Br)cc2)n2nc(CCCO)nc2N1 (centres undefined) | / | . | . | / | / | /
COc1cc(OC)c(Nc2nc3ccc(C(=O)c4ccccc4)cc3n3c(C)nnc23)cc1Cl | / | . | . | / | / | /
Cc1c(Cl)cccc1NC(=O)CSc1nc(=O)n(Cc2ccco2)c2c1CCC2 | / | . | 40µM | / | / | /
Fc1ccc(NC(=S)Nc2cccc3ccccc23)cc1 | . | ? | . | . | . | .
COc1ccc(C(=O)NNC(=O)C2CCCN(C3CC(=O)N(c4ccccc4)C3=O)C2)cc1 (centres undefined) | . | . | 44.7µM | . | . | .
O=C(CSc1nc2ccccc2c(=O)[nH]1)NCc1ccc(Cl)cc1 | . | ? | . | . | . | /
CCOC(=O)c1c(C)n(CC(O)CN(CC)CC)c2cc(Br)c(OC)cc12 (centres undefined) | 15µM | . | . | . | . | ?
CCN(CC)CCCNC(=O)CSc1c2c(nc3cc(Cl)ccc13)CCCC2 | . | . | ? | . | . | ?
